Screens from PubChem BioAssay.
M1 PAM: positive allosteric modulators of human M1 muscarinic receptor; P11229; CHO-K1 hM1, Fluo-8 calcium fluorescence, ACh EC20; 0% = ACh EC20, 100% = maximal ACh; activation, % at 3 µM; hit rate 0.088% among 360,000; in the data active = activation above about 19%, passing the limit was not always enough
Target sequence (P11229 whole entry, looked up): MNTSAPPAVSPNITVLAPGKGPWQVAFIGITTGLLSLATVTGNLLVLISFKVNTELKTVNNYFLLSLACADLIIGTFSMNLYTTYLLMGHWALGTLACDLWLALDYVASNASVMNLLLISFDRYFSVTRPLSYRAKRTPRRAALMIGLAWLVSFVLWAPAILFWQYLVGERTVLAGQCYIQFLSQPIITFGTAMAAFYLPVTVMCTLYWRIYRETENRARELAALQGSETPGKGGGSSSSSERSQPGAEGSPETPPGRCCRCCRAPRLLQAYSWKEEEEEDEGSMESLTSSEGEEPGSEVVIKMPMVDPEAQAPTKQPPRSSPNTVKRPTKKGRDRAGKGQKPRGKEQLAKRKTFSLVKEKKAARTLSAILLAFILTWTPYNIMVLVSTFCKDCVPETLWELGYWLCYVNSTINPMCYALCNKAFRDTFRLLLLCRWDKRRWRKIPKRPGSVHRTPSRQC
CHO-K1 Ca antag: counter-screen for M1 antagonists: effect in parental CHO-K1 cells. ATP-induced calcium, Fluo-8 fluorescence. inhibition, % at 3 µM. hit rate 0.6% among 360,000. AID 602250;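 active = inhibition above a per-plate cutoff, the plate's mean sample inhibition plus 3 SD, cut at about 24% in these data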;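 note: 0% = DMSO plus EC80 ATP and 100% = DMSO alone without ATP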
CHO-K1 Ca ag: nonselective activator or artifact in parental CHO-K1 cells. Fluo-8 calcium fluorescence; scaled to maximal ATP response, vehicle zero. activation, % at 3 µM. hit rate 0.48% among 360,000. AID 602248; in the data active = activation above about 15%;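 note: untransfected CHO-K1 host cells lacking M1 receptor as counterscreen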
M1 PAM parental: counter-screen for M1 PAMs: effect in parental CHO-K1 cells; activation, % at 3 µM; hit rate 0.02% among 360,000; AID 602247; ATP EC20, Fluo-8 calcium fluorescence; 0% at ATP EC20, 100% at ATP max;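 active = activation above the run cutoff, the mean activation of all test compounds plus 3 SD, cut at about 40% in these data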;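 note: peak over basal fluorescence ratio in a 140 s read after ATP addition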
CHRM1 antagonist: blocks human M1 muscarinic receptor | P11229 | CHO-K1 hM1, Fluo-8 calcium fluorescence, ACh EC80 antagonist | inhibition, % at 3 µM | hit rate 1.3% among 360,000;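 active = percent inhibition above its own plate's cutoff, namely the mean of that plate's compound wells plus 3 SD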;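 note: peak over basal fluorescence ratio during 140 s after agonist addition; 0% = ACh EC80 plus DMSO and 100% = DMSO alone without agonist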
CHRM1 agonist: human M1 muscarinic receptor agonism; P11229; CHO-K1 hM1, Fluo-8 calcium fluorescence, agonist mode; 0% DMSO, 100% acetylcholine EC100; activation, % at 3 µM; hit rate 0.33% among 360,000; AID 588814;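 active = activation above the run's mean compound activation plus 3 SD, cut at about 16% in these data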;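 note: peak over basal fluorescence ratio within a 140 s kinetic read after compound addition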
Starred values were filed as active, the others as inactive. Rows were chosen to be rich in hits. Some 2.3% of all compounds tested hit in one or more screens of this group.

SMILES | M1 PAM | CHO-K1 Ca antag | CHO-K1 Ca ag | M1 PAM parental | CHRM1 antagonist | CHRM1 agonist
CN(C)CC[C@@H](c1ccc(Br)cc1)c1ccccn1 | -26 | 6 | 0 | -2 | 42 | -8
COC(C(=O)Nc1ccnn1C1CCN(Cc2ccc(CO)o2)CC1)c1ccccc1 (stereo unspecified) | -1 | 2 | 1 | -13 | 29 | -3
O=C1CCCN2N=C(SCC(=O)Nc3ccc(Cl)cc3)SC2=N1 | 0 | -4 | 13 | 6 | -4 | -1
CCN(CC)S(=O)(=O)c1ccc(OCC(=O)NC(=O)c2ccccc2OC)c([N+](=O)[O-])c1 | 4 | -9 | 2 | 16 | 1 | -4
CCn1c(NC(=O)/C=C/c2ccc(F)cc2)nc2ccccc21 | 3 | -14 | 5 | -4 | -2 | -4
CCCC(=O)c1cc2c(cc1NC(=O)c1ccccc1F)OCCO2 | 6 | -1 | 0 | 8 | -7 | -3
COc1ccccc1CN1C2CCCC1CC(NC(=O)/C=C/c1ccccc1)C2 (stereo unspecified) | -32 | -15 | 1 | 20 | 62* | -13
Cc1ccc(N2CC(NC(=O)C(=O)c3c(C)[nH]c4ccccc34)CC2=O)cc1C (stereo unspecified) | 3 | 0 | 2 | 2 | 1 | -1
CCc1nc2ccc(C(=O)NCCOc3ccc(OC)cc3)cn2c1N(C)CCCc1ccccc1 | -18 | -1 | 0 | 9 | 35* | -7
COc1ccc(Br)c(C(=O)N2CCCC2(C)C(=O)NCC(C)C)c1 (stereo unspecified) | 16 | 27* | -1 | -16 | -1 | 0
O=CN1Cc2[nH]c3ccccc3c2N(c2ccc(Cl)cc2)C1=O | 2 | 27* | 0 | -8 | 11 | -3
Cc1ccc2c(c1)[C@H]1[C@H](CO2)[C@H](c2ccccc2)[C@]2(C)C(=O)Nc3ccc(F)cc3C(=O)N12 | -30 | -4 | 0 | -6 | 66* | -5
Cc1ccc(-c2nc3ncccc3o2)cc1NC(=O)c1cccs1 | 5 | 26* | 0 | -14 | -9 | -5
CC(=O)Nc1cc2c(cc1Cl)-c1ccccc1C2 | 7 | 26* | 1 | -13 | -8 | 1
Cn1c(=O)c(=O)n(C)c2cc(S(=O)(=O)CCC(=O)Nc3c(F)c(F)c(F)c(F)c3F)ccc21 | -3 | -11 | 0 | -9 | 11 | -3
Cc1noc(C)c1C(=O)OCC(=O)Nc1ccccc1C(=O)NC(C)c1ccccc1 (stereo unspecified) | 3 | -17 | 3 | 49* | -1 | -1
CC(=O)Nc1ccc(CN2C(=O)C(C)(C)ON=C2c2ccc(C(F)(F)F)cc2)cc1 | 8 | 37* | 0 | -10 | 0 | 0
O=C(Nc1cccc(-c2nc3ncccc3o2)c1)c1cc2ccccc2o1 | -15 | 26* | 3 | -4 | 2 | -3
O=C(Nc1cccnc1)c1ccc(Oc2ccccc2)cc1 | 2 | -8 | 1 | 7 | -7 | -3
N#C/C(C(=O)NCc1ccccc1)=C1/N=C(NC(=O)c2ccco2)c2ccccc21 | 6 | -4 | 17* | 18 | -7 | -3
Cc1ccc(OCCCN2C(=O)C(=O)c3cccc(C)c32)cc1 | 11 | -8 | 1 | 21 | -12 | 14
CCOc1cccc(-c2c(C(=O)N/N=C/c3cccs3)nnn2-c2nonc2N)c1 | 21 | -14 | 25* | 31 | -5 | 20*
CN(c1cc(Cl)c2c(c1)OCO2)c1cc2c(c3c1ccn3C)C1CCC2C1 (stereo unspecified) | -3 | 27* | 0 | 3 | 4 | -6
Cc1[nH]c(C)c(S(=O)(=O)Nc2ccc(OC(F)(F)F)cc2)c1C(=O)N1CCCCC1 | 13 | -3 | 2 | -15 | -12 | -1
CCc1cccc2c1NC(=O)C2(O)CC(=O)c1cccs1 (stereo unspecified) | 8 | -3 | 0 | 7 | -5 | -3
SMILES | M1 PAM | CHO-K1 Ca antag | CHO-K1 Ca ag | M1 PAM parental | CHRM1 antagonist | CHRM1 agonist
O=C(C[C@H]1C[C@H](C(=O)N2CCCCC2)[C@@]2(CCc3ccccc3)c3[nH]c4ccc(Cl)cc4c3CCN2C1=O)NCCC1=CCCCC1 | -11 | 26* | 0 | -11 | 21 | -1
COCCNC(=O)C(c1ccccc1F)N(C(=O)C(=O)NC1CCCC1)C1CCCCC1 (stereo unspecified) | -4 | -10 | 1 | 5 | -3 | -7
Cc1c(OC(C)C(=O)NCc2cccnc2)ccc2c3c(c(=O)oc12)CCCC3 (stereo unspecified) | 1 | 58* | 4 | -5 | -6 | -1
CC(C)Oc1cc(F)ccc1-c1cc(C(=O)Nc2cccc(C(F)(F)F)c2)[nH]n1 | -22 | 11 | 0 | -14 | 35* | -4
COc1ccc(Nc2sc(C(=O)c3ccc(Cl)cc3)c(N)c2C(=O)Nc2ccccc2OC)cc1 | -5 | 32* | 20* | 13 | 44* | 39*
O=C1c2cccc3c(N4CCCCC4)ccc(c23)C(=O)N1c1ccc(O)cc1 | -9 | 8 | 15 | 8 | 18 | 9
CC(C)NC(=O)CSc1nc(N)c(NC(=O)c2ccco2)c(=O)[nH]1 | 8 | 9 | 0 | 12 | 0 | -5
COc1cc(OC)cc(C(=O)NC(C(=O)NCc2ccccn2)C(C)C)c1 (stereo unspecified) | -29 | 11 | 0 | -14 | 78* | -9
COc1ccc(OC)c(NC(=O)Cc2ccc(NC3=NC4CS(=O)(=O)CC4S3)cc2)c1 (stereo unspecified) | 2 | 17 | 0 | -11 | -7 | -2
O=C1NN=C(CSc2n[nH]c(=S)s2)CS1 | 8 | -9 | -1 | 9 | -2 | -9
CCC1CCCCN1CCNC(=O)C1CCN(S(=O)(=O)c2cccc3nsnc23)CC1 (stereo unspecified) | -21 | -12 | 0 | 14 | 52* | -6
COC(=O)c1c(C)[nH]c(C(=O)C(C)OC(=O)c2cnc(C)cn2)c1C (stereo unspecified) | 7 | -18 | 2 | 6 | -6 | 0
c1ccc(CCNc2ccnc3cc4ccccc4cc23)cc1 | -21 | 13 | 9 | -2 | 42* | -3
COc1ccc(CCN2CC(C(=O)N(C)Cc3cccnc3)CC2=O)cc1OC (stereo unspecified) | 9 | -17 | 0 | 4 | -15 | -1
CN(C)CC/C=C1\c2ccccc2Sc2ccc(Cl)cc21 | -27 | 11 | 1 | -5 | 100* | -7
OCCN1CCN(c2ncnc3c2ncn3[C@H]2CN(Cc3ccccc3)C[C@@H](CO)O2)CC1 | 7 | -7 | 0 | 8 | -13 | -4
O=C(C1CC(=O)N(c2ccccc2F)C1)N1CCOCC1 (stereo unspecified) | -2 | -7 | 0 | -6 | -3 | -2
Cc1ccc(NC(=O)[C@@H]2CCCN2C(=O)c2cccs2)cc1S(=O)(=O)N1CCCCC1 | 6 | -20 | 0 | 23 | -12 | -8
CC1CCCN(CCCNC(=O)C2CCC(CNS(=O)(=O)c3cccc4nsnc34)CC2)C1 (stereo unspecified) | -19 | -20 | 0 | 26 | 45* | -5
